According to ChEMBL document CHEMBL2218924, “A broad activity screen in support of a chemogenomic map for kinase signalling research and drug discovery” (Biochem J, 2013):

These molecules were tested against MAP kinase-activated protein kinase 3 (Homo sapiens) (UniProt Q16644). Settings: at 1 µM.
Chain of MAP kinase-activated protein kinase 3 (Homo sapiens) (Q16644 whole entry, looked up): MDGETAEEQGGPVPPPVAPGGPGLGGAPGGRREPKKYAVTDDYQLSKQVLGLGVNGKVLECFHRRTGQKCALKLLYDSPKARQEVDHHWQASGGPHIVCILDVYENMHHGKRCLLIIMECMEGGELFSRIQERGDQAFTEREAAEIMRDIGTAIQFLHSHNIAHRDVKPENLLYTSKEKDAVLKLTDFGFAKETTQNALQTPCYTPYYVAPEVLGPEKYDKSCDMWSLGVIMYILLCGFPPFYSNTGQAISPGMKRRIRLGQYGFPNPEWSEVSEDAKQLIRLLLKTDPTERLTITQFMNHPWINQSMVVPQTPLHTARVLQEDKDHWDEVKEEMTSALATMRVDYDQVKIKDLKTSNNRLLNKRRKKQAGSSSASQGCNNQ

Going from `COc1ccc(CNc2nc(N(CCO)CCO)nc3c2ncn3C(C)C)cc1` to `CC(C)n1cnc2/c(=N/c3cccc(Cl)c3)nc(NCCO)[nH]c21`, the residual activity rises from 110% to 116%.

Compared with `CC(=O)c1ccc(N2CCOCC2)cc1O`, `COc1ccc(C(=O)Nc2sc3c(c2C(N)=O)CCCC3)cc1OC` is lower in residual activity: 131% for the first, 71% for the second.

Compared with `O=[N+]([O-])c1ccc(-c2nc(-c3ccc(F)cc3)c(-c3ccncc3)[nH]2)cc1`, `Oc1ccc(-c2nc(-c3ccc(F)cc3)c(-c3ccncc3)[nH]2)cc1` is higher in residual activity: 105% for the first, 127% for the second.

First: c1ccc(-c2n[nH]cc2-c2ccnc3ccccc23)nc1
Second: c1ccc2c(-c3ccncc3)c[nH]c2c1
The residual activity of the first is higher: 109% for the first, 103% for the second.

Compared with `CC(C)c1nn(-c2c(Cl)cccc2Cl)c2nc(Cc3ccc(OCCO)cc3)[nH]c(=O)c12`, `CCCCc1c(-c2ccc(OC)cc2)[nH]c2nccnc12` is higher in residual activity: 101% for the first, 130% for the second.

First: O=c1c2ccccc2[nH]c(=S)n1CCN1CCC(=C(c2ccc(F)cc2)c2ccc(F)cc2)CC1
Second: O=C1NC(=O)c2cc(Nc3ccc(F)cc3)c(Nc3ccc(F)cc3)cc21
The residual activity of the first is lower: 89% for the first, 90% for the second.

Going from `O=C1NC(=O)c2c1c1c3ccccc3[nH]c1c1[nH]c3cc(Br)ccc3c21` to `O=Nc1c(-c2c(O)[nH]c3ccccc23)[nH]c2ccccc12`, the residual activity rises from 87% to 117%.

Going from `Cc1nc(-c2ccccc2)c(-c2ccncc2)o1` to `Cc1cc2ncc(-c3ccccc3)nc2cc1C`, the residual activity rises from 103% to 135%.

Compared with `Nc1n[nH]c2nc3ccccc3nc12`, `Oc1c2ccccc2c2c3c(cccc13)N=N2` is higher in residual activity: 99% for the first, 100% for the second.

First: Nc1nccc(-c2c(-c3ccc(F)cc3)ncn2C2CCNCC2)n1
Second: O=c1c(-c2ccc(F)cc2)c(-c2ccncc2)[nH]n1-c1ccc(Cl)cc1
The residual activity of the first is higher: 123% for the first, 122% for the second.

First: Nc1nc(Nc2ccc(S(N)(=O)=O)cc2)nn1C(=S)Nc1c(F)cccc1F
Second: Oc1ccc(Nc2nc(-c3ccc(Cl)cc3)cs2)cc1
The residual activity of the first is lower: 97% for the first, 139% for the second.

Going from `CC(=O)O/N=C1\C(=C2\C(=O)Nc3cc(Br)ccc32)Nc2ccccc21` to `O=C1Nc2cc(Br)ccc2/C1=C1/Nc2ccccc2/C1=N\O`, the residual activity rises from 97% to 98%.

Compared with `CC[n+]1c(/C=C/N(C)c2ccccc2)n(-c2ccccc2)c2ccc(-c3nc4ccccc4s3)cc21`, `O=C(O)c1ccc2c3c1cccc3c(=O)n1c3ccccc3nc21` is higher in residual activity: 100% for the first, 123% for the second.

Going from `CN(C)S(=O)(=O)c1ccc2c(c1)/C(=C/c1cc3c([nH]1)CCCC3)C(=O)N2` to `Cn1cc(/C=C2\C(=O)Nc3ccc(S(N)(=O)=O)cc32)c2ccccc21`, the residual activity rises from 94% to 117%.

Compared with `CN(C)c1ccc(/C=C2\C(=O)Nc3ccccc32)cc1`, `O=C1Cc2c([nH]c3ccc([N+](=O)[O-])cc23)-c2ccccc2N1` is lower in residual activity: 101% for the first, 75% for the second.

Going from `Cc1ccc(S(=O)(=O)/C=C/C#N)cc1` to `O=C1NC(=O)/C(=C\c2ccc3nccnc3c2)S1`, the residual activity rises from 94% to 97%.

Going from `O=C1c2ccccc2-[n+]2ccc3c([nH]c4ccccc43)c21` to `COc1cccc(-c2cc(=O)c3ccccc3o2)c1N`, the residual activity rises from 115% to 122%.

Compared with `O=C(Nc1cccc(Nc2nccc(Nc3cccc(C(F)(F)F)c3)n2)c1)C1CC1`, `COc1cc2ncnc(Nc3ccc(Oc4ccccc4)cc3)c2cc1OC` is lower in residual activity: 122% for the first, 118% for the second.
